# Laboratory results as given in PubChem BioAssay AID488969 (Vanderbilt High Throughput Screening Facility, 2010).
# Over roughly 110,000 compounds, “z-score” has its median near -0.1; the highest 2% begin near 2. The entries come from a sample that favours the highest values as a whole. Activity calls are given as the source filed them.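 The calls were made as follows: active = z-score in the third read window above 3 or below -3; inactive = the rest.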
# Target: Metabotropic glutamate receptor 8 (Rattus norvegicus) (UniProt P70579)
# Assay: rat mGluR8 modulators via GIRK flux, primary screen, cell-based, thallium flux, HTS (AID 488969)
# Settings: HEK293 rat mGluR8, GIRK (G protein-gated inwardly rectifying potassium channel) thallium flux, FluoZin2; at 10 µM; stronger effect = higher value; submaximal glutamate (EC20) added with thallium
# Chain of Metabotropic glutamate receptor 8 (Rattus norvegicus) (P70579 whole entry, looked up): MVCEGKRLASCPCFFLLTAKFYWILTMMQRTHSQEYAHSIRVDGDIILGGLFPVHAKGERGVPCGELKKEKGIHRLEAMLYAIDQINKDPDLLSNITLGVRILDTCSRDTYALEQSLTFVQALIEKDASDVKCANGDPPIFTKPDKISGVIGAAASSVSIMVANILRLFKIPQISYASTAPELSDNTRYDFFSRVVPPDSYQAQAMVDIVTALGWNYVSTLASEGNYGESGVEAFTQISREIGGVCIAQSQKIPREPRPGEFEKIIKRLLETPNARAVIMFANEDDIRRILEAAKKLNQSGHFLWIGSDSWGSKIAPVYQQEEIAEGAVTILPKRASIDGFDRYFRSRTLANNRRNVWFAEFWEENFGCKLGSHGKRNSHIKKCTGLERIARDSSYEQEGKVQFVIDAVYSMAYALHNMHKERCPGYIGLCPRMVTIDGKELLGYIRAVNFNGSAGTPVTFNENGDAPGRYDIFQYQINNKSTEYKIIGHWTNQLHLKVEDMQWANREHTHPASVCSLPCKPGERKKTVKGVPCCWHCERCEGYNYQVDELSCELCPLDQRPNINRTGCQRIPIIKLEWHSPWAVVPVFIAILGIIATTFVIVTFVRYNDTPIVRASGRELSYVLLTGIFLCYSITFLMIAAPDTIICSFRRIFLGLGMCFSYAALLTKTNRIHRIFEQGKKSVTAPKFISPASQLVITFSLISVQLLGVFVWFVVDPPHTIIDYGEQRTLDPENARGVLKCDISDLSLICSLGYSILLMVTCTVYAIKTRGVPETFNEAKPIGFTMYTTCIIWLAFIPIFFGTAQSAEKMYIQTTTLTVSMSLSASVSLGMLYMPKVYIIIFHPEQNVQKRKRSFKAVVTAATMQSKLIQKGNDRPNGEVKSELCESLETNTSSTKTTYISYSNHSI
row,Structure (SMILES),z-score
1,CN1CCc2nc(SCc3ccc(Cl)cc3)c(C#N)c(-c3cccs3)c2C1,0.101
2,C=CCN(CC=C)S(=O)(=O)c1ccc(NC(=S)NC(=O)c2ccc(-c3ccccc3)cc2)cc1,-0.107
3,CCOCCCNCC(=O)NC1(C)C2CCC(C2)C1(C)C (configuration not stated),-0.581
4,Cc1ccc(-c2nnc3n2CCCCC3)cc1,0.0634
5,O=C(Nc1nc(=O)c2ccccc2s1)c1ccc(Cl)cc1,14.9 (active)
6,O=C(NN1c2ccccc2CCc2ccccc21)c1ccccc1Br,-0.0618
7,CN(CC(=O)Nc1ccncc1)S(=O)(=O)c1ccc(Br)cc1,-0.284
8,Cc1ccc(Nc2nc(N)nc(CC#N)n2)cc1,0.115
9,COC(=O)c1sc(Nc2ccccc2)nc1C,-0.75
10,Cc1ccc(/C=N/n2c(-c3ccncc3)n[nH]c2=S)cc1,0.0356
11,COc1ccc(N2CCN(C(=O)NC34CC5CC(CC(C5)C3)C4)CC2)cc1,-0.0964
12,Cc1ccc(-n2nc3c(Cl)nnc(C)c3c2C)cc1,0.701
13,CC1(C)CC(CC(=O)Nc2ccccc2[N+](=O)[O-])C(=O)O1 (configuration not stated),-0.0252
14,CC(c1ccc(F)cc1)n1c(-c2ccc3ccccc3n2)n[nH]c1=S (configuration not stated),6.84 (active)
15,COc1ccc2nc(N=Nc3ccc(N(C)C)cc3)sc2c1,0.141
16,COCCCNC(=O)c1ccc(N2CCCC2)c(NS(=O)(=O)c2ccc(C)cc2)c1,0.547
17,CCOC(=O)C1C(=O)NC(N2CCOCC2)=NC1c1ccco1 (configuration not stated),-0.222
18,COc1ccc2nc(N)sc2c1,0.0701
19,Cc1cc(Nc2cccc([N+](=O)[O-])c2)n2c(nc3ccccc32)c1C#N,0.0405
20,Cc1cnc(NC(=O)CSc2ncn(-c3ccccc3)n2)s1,-0.143
21,Cc1cccc(C(=O)NC(=S)NNC(=O)Cc2ccccc2)c1,1.8
22,COc1ccc(/C=c2\s/c(=C/C(=O)c3ccc(C)cc3)[nH]c2=O)c(OC)c1,0.0664
23,Cc1cc2nc3c(nc2cc1C)C1(C(=O)N(C)C)CCC3(C)C1(C)C (configuration not stated),-0.192
24,CSC1=N/C(=C\c2ccc(C)cc2)C(=O)S1,-0.344

row,Structure (SMILES),z-score
1,O=C(N/C=C\c1ccccc1)NCc1ccc(Cl)cc1,0.197
2,Cc1ccc(C(=O)CC(=O)COc2ccc(Cl)cc2)cc1,5.07 (active)
3,Cc1nc(Nc2ccccc2)[nH]c(=O)c1CCC(C)C,2.73
4,Cc1cccc(Cn2c(C(C)O)nc3ccccc32)c1 (configuration not stated),-0.101
5,c1csc(-c2nnc(NC3CCCCC3)c3ccccc23)c1,-1.27
6,Cc1cc2nnc(SC(C)C)n2c2ccccc12,-1.9
7,CCc1nc2cc([N+](=O)[O-])c([N+](=O)[O-])cc2[nH]1,-0.0776
8,O=C1c2ccccc2NC(c2ccc(-c3ccc(Br)cc3)o2)N1O (configuration not stated),3.36 (active)
9,O=C(CC(=O)c1ccccc1)Nc1ccc2c(c1)OCCO2,-0.987
10,Cc1cc(C)c2nc(SC(C)C(=O)NCC(=O)Nc3ccc(F)c(F)c3F)cc(C)c2c1 (configuration not stated),7.48 (active)
11,CNC(=O)C1CC(=O)N(c2ccc(C)cc2)C1 (configuration not stated),0.338
12,Cc1ccc2cccc(NC(=S)NC(=O)c3ccn(C)n3)c2n1,6.02 (active)
13,Cc1cccc(OCCn2c(=S)[nH]c3ccccc32)c1,2.83
14,Cc1ccc(NC(=O)NC2CCN(S(=O)(=O)c3ccc(F)cc3)CC2)cc1,0.564
15,O=C(Nc1cc([N+](=O)[O-])ccc1F)c1cccs1,-0.0753
16,CC1CCC2(CC1)C(Nc1cccc(Cl)c1)=NC(=S)N2CC#N (configuration not stated),2.23
17,COc1ccc(NC(=O)CSc2nc3ncccc3[nH]2)cc1OC,-0.426
18,Cc1nn(-c2ccccc2)c(Cl)c1C(=O)OC(C)C(=O)Nc1ccc2c(c1)OCO2 (configuration not stated),-0.936
19,Cc1ccc(-c2nn(CCC#N)cc2C=C(C#N)C#N)cc1,0.287
20,Cc1nc(NCCc2ccccc2F)c(C#N)c(C)c1[N+](=O)[O-],0.24
21,O=C(COc1ccc(Br)cc1Cl)NC(=S)N1CCc2ccccc21,2.28
22,CCCNc1c(N)c(=O)oc2ccccc12,-1.25
23,CCn1c(=O)c(C(=O)NCCc2ccccc2)c(O)c2ccccc21,0.613
24,O=C1NCCCC1C(=O)N/N=C/c1ccccc1 (configuration not stated),0.00752

row,Structure (SMILES),z-score
1,CC1Cc2ccccc2N1C(=O)CCNS(=O)(=O)c1ccc2c(c1)CCC(=O)N2 (configuration not stated),-0.0721
2,Cn1nnnc1SCC(=O)Nc1ccccc1C(=O)NC1CC1,0.311
3,Cc1ccc(Cn2c(SCC(N)=O)nc3c2c(=O)n(C)c(=O)n3C)cc1,-0.328
4,Brc1ccc(C2=CC(c3cccs3)n3ncnc3N2)cc1 (configuration not stated),-1.55
5,O=C(NC(=S)Nc1ccccc1N1CCOCC1)c1cccs1,4.28 (active)
6,O=C(OCC#CCSc1nnc(-c2ccccc2)o1)c1cccs1,-0.745
7,O=C(Nc1cccc(Cl)c1)Nc1nccs1,10.2 (active)
8,COc1cc(/C=N/OCC(=O)NC2CCCCC2)ccc1OCc1ccccc1,-0.752
9,CCCN1CCN(CCCNC(=O)c2cc3c(=O)n(C)c4ccccc4c3n2C)CC1,1.48
10,CCn1nnc(NC(=O)COc2cc(C)ccc2C(C)C)n1,-0.0287
11,Nc1nc(CN2CCN(Cc3ccccc3)CC2)nc(Nc2ccccc2)n1,0.26
12,C=CCC(NC(C)c1ccccc1)c1ccco1 (configuration not stated),0.174
13,C=CCc1c(C)nc(SC)nc1Nc1ccccc1,-0.563
14,CC1CCCN(C(=O)CSc2nnc3n(C4CCCC4)c(=O)c4ccccc4n23)C1 (configuration not stated),-0.217
15,COCCn1c(SCc2nc3sc(C(=O)OC)c(C)c3c(=O)[nH]2)nc2ccccc21,0.877
16,CCn1ncc(Cl)c1C(=O)NC(C)c1ccccc1 (configuration not stated),0.00989
17,CSc1ccc(/C=N/NC(=O)CN2CCN(Cc3ccccc3)CC2)cc1,-0.0744
18,Cc1cc(C)nc(NS(=O)(=O)c2ccc(NC(=O)CCC3COc4ccccc4O3)cc2)n1 (configuration not stated),-0.4
19,CC(C)OCCCNC(=O)C(C)Oc1ccccc1 (configuration not stated),-0.305
20,CCN(CC)c1ccc(NC(=O)/C=C\c2ccccc2Cl)cc1,-0.341
21,COc1ccc(OC)c(CNC(=O)CCN2C(=O)COc3ccccc32)c1,0.307
22,CCCCN(C)C1=CC2=CC(=C(C#N)C#N)CCC2CC1 (configuration not stated),5.11 (active)
23,O=C(Cn1c(C(F)(F)F)nc2ccccc21)c1ccc(Cl)cc1,-0.0833
24,O=C(Nc1ccccc1C(=O)O)c1cccc(F)c1,-0.262

row,Structure (SMILES),z-score
1,Cc1cc(Nc2ccccc2)nc(NCc2ccccc2)n1,2.34
2,O=[N+]([O-])c1cnccc1Nc1cccc(F)c1,0.28
3,CSc1nc2cc(Cl)ccc2s1,-0.233
4,O=C(COC(=O)[C@H](Cc1c[nH]c2ccccc12)NC(=O)c1ccc(Cl)cc1)Nc1ccc2c(c1)OCO2,0.558
5,Cn1c(SCC(=O)c2ccccc2F)nnc1C1CC1,-0.74
6,CNC(=S)N/N=C/c1ccc2c(c1)OCCO2,0.205
7,O=C(NN1CCOCC1)c1cc(-c2ccccc2)nc2ccccc12,-0.494
8,CCOC(=O)C1=C(CC)Nc2ccccc2N=C1NC(=O)Nc1ccc(Cl)c(Cl)c1,5.4 (active)
9,N#Cc1ccccc1NC(=O)CNc1ccc(Cl)c(C(F)(F)F)c1,2.38
10,C=C(C)C1CC=C(C)/C(=N\NC(=S)Nc2ccc(C)cc2)C1 (configuration not stated),0.799
11,O=C(Nc1cccc(C(=O)N2CCCC2)c1)c1ccccc1Cl,-0.0275
12,CC(=O)c1ccc(N2CCN(C(=S)Nc3cccc(Cl)c3)CC2)cc1,-0.152
13,COc1cc2c(C(=O)N3CCN(C4CCCCC4)CC3)cn(CC(C)C)c(=O)c2cc1OC,2.68
14,COc1ccc2c(c1)c1nc3ccccc3nc1n2CC(=O)OC(C)C,0.485
15,Cc1cccc(-c2n[nH]c(=S)n2/N=C/c2ccc(C)s2)c1,0.7
16,Nc1nc(SCC(=O)NC2CCCC2)[nH]c(=O)c1-c1ccccc1,-0.603
17,COc1ccccc1C(=O)NNC(=S)NC(=O)c1ccco1,1.4
18,CCSc1nnc(NC(=O)C2CCN(S(=O)(=O)c3ccccc3C(F)(F)F)CC2)s1,-0.565
19,Cc1ccc(C)c(NC(=S)NNC(=O)c2ccc(Br)o2)c1,0.537
20,N#CCCN(C(=O)CSc1nc(-c2ccccc2)cn1N)c1ccc(F)cc1,-0.2
21,COc1ccccc1Nc1nc(N)nc(CN2CCC(Cc3ccccc3)CC2)n1,0.165
22,CCc1ccc2nc(Nc3nc(COC)cc(=O)[nH]3)nc(C)c2c1,2.69
23,O=C(CSCCO)Nc1ccccc1,3.04 (active)
24,CSc1nc2ccc(NC(=O)c3nn(C(C)C)c(=O)c4ccccc34)cc2s1,-0.391

row,Structure (SMILES),z-score
1,C=CCN1C(=O)C(CC(=O)Nc2ccccc2)SC1=Nc1c(C)n(C)n(-c2ccccc2)c1=O (configuration not stated),1.07
2,CCOC(=O)c1cc2c(nc1NC(=S)NCc1ccccc1)CCCC2,2.16
3,S=c1nc(-c2ccccc2)n(Cc2ccco2)c2c1CCCC2,2.16
4,Oc1ccc(-c2n[nH]c(=S)n2Cc2ccco2)cc1,-0.11
5,Cn1c(O)c(N=NC(=O)CNC(=O)c2ccco2)c2ccccc21,-0.2
6,CN1C(=O)C(O)(C2OC(C)(C)CCC2=O)c2ccccc21 (configuration not stated),-0.0799
7,Cc1cccc(N2CCN(C(=O)Cn3nc(Cc4ccncc4)c4ccccc4c3=O)CC2)c1C,-0.488
8,O=C(NNc1cccc(Cl)n1)c1cccnc1Cl,-0.00142
9,CC1(C)NC(=O)N(CCSc2ccc(Cl)cc2)C1=O,-0.257
10,CN(C)S(=O)(=O)c1cc(C(=O)O)c(NC2CCCCC2)cc1Cl,-2.9
11,CCc1ccccc1N(CC(=O)O)S(C)(=O)=O,0.424
12,COc1ccccc1-c1nc2cc3ccccc3cc2nc1-c1ccccc1OC,-0.377
13,CS(=O)(=O)Nc1ccccc1Oc1ccccc1,0.607
14,COc1ccc(C(=O)c2cn[nH]c2-c2cc(Cl)ccc2O)cc1,-0.207
15,CS(=O)(=O)N(CC(N)=O)c1ccc2c(c1)OCO2,-0.00195
16,COc1cc(C)c(NC(=S)Nc2ccc(Cl)c(Cl)c2)cc1OC,0.396
17,O=C(OC(C(=O)NCC1CCCO1)c1ccc(F)cc1)c1cccs1 (configuration not stated),-0.0339
18,COc1cc(CNc2nc(C)c([N+](=O)[O-])c(C)c2C#N)cc(OC)c1,-0.18
19,Cc1oc(-c2ccc(Cl)cc2)nc1CN1CCC(C(=O)N2CCN(Cc3ccccc3)CC2)CC1,0.0945
20,CCc1ccc(Nc2nnc(SCC(=O)Nc3cccc(S(=O)(=O)NC4=NCCCCC4)c3)s2)cc1,-0.205
21,COc1cc(CNC2CCCC2)cc(Cl)c1OCc1ccc(F)cc1,-0.271
